Assay results: PubChem BioAssay (NCATS)
Results filed as inconclusive are left out. Activity calls are given as the source filed them. Calls come from the whole dose curve; as a rule, active = well fitted inhibition curve with a large enough effect; inconclusive = small, poorly fitted or top-dose-only effect; inactive = flat fitted curve, though single readings scatter.

Experiments:
CP269 = experiment: qHTS profiling for inhibitors of Plasmodium falciparum proliferation (AID 504749); note: nearly all actives have a fitted effect of over 60% in size; settings: P. falciparum in erythrocytes, SYBR Green DNA, 72 h; series mostly up to 28.7 µM
Procedure, shortened: (§1)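 P. falciparum-infected erythrocytes (0.3% parasitemia, 2.5% hematocrit) incubated with compound 72 h at 37 C, 5% CO2. Parasite DNA detected by SYBR Green after lysis, overnight at room temperature; normalised to 0.29 uM artemisinin and DMSO.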

CP286 = experiment: as above; settings: P. falciparum in erythrocytes, SYBR Green DNA, 72 h; series mostly up to 28.7 µM
Procedure, shortened: as §1

CP291 = experiment: as above; settings: P. falciparum in erythrocytes, SYBR Green DNA, 72 h; series mostly up to 28.7 µM
Procedure, shortened: as §1

CP297 = experiment: as above; settings: P. falciparum in erythrocytes, SYBR Green DNA, 72 h; series mostly up to 28.7 µM
Procedure, shortened: as §1

CP305 = experiment: as above; settings: P. falciparum in erythrocytes, SYBR Green DNA, 72 h; series mostly up to 28.7 µM
Procedure, shortened: as §1

CP315 = experiment: as above; settings: P. falciparum in erythrocytes, SYBR Green DNA, 72 h; series mostly up to 28.7 µM
Procedure, shortened: as §1

CP325 = experiment: as above; settings: P. falciparum in erythrocytes, SYBR Green DNA, 72 h; series mostly up to 28.7 µM
Procedure, shortened: as §1

CP329 = experiment: as above; settings: P. falciparum in erythrocytes, SYBR Green DNA, 72 h; series mostly up to 28.7 µM
Procedure, shortened: as §1

CP335 = experiment: as above; settings: P. falciparum in erythrocytes, SYBR Green DNA, 72 h; series mostly up to 28.7 µM
Procedure, shortened: as §1

DFO2036 = experiment: as above; settings: P. falciparum in erythrocytes, SYBR Green DNA, 72 h; series mostly up to 28.7 µM
Procedure, shortened: as §1

DIV14 = experiment: as above; settings: P. falciparum in erythrocytes, SYBR Green DNA, 72 h; series mostly up to 28.7 µM
Procedure, shortened: as §1

DIV17 = experiment: as above; settings: P. falciparum in erythrocytes, SYBR Green DNA, 72 h; series mostly up to 28.7 µM
Procedure, shortened: as §1

DIV30 = experiment: as above; settings: P. falciparum in erythrocytes, SYBR Green DNA, 72 h; series mostly up to 28.7 µM
Procedure, shortened: as §1

Dd2 = experiment: as above; settings: P. falciparum in erythrocytes, SYBR Green DNA, 72 h; series mostly up to 28.7 µM
Procedure, shortened: as §1

ECU = experiment: as above; settings: P. falciparum in erythrocytes, SYBR Green DNA, 72 h; series mostly up to 28.7 µM
Procedure, shortened: as §1

FAB9 = experiment: as above; settings: P. falciparum in erythrocytes, SYBR Green DNA, 72 h; series mostly up to 28.7 µM
Procedure, shortened: as §1

GB4 = experiment: as above; settings: P. falciparum in erythrocytes, SYBR Green DNA, 72 h; series mostly up to 28.7 µM
Procedure, shortened: as §1

HB3 = experiment: as above; settings: P. falciparum in erythrocytes, SYBR Green DNA, 72 h; series mostly up to 28.7 µM
Procedure, shortened: as §1

ICS = experiment: as above; settings: P. falciparum in erythrocytes, SYBR Green DNA, 72 h; series mostly up to 28.7 µM
Procedure, shortened: as §1

JCK = experiment: as above; settings: P. falciparum in erythrocytes, SYBR Green DNA, 72 h; series mostly up to 28.7 µM
Procedure, shortened: as §1

N140 = experiment: as above; settings: P. falciparum in erythrocytes, SYBR Green DNA, 72 h; series mostly up to 28.7 µM
Procedure, shortened: as §1

P93_24 = experiment: as above; settings: P. falciparum in erythrocytes, SYBR Green DNA, 72 h; series mostly up to 28.7 µM
Procedure, shortened: as §1

P94_40 = experiment: as above; settings: P. falciparum in erythrocytes, SYBR Green DNA, 72 h; series mostly up to 28.7 µM
Procedure, shortened: as §1

PAD = experiment: as above; settings: P. falciparum in erythrocytes, SYBR Green DNA, 72 h; series mostly up to 28.7 µM
Procedure, shortened: as §1

PC15 = experiment: as above; settings: P. falciparum in erythrocytes, SYBR Green DNA, 72 h; series mostly up to 28.7 µM
Procedure, shortened: as §1

PC26 = experiment: as above; settings: P. falciparum in erythrocytes, SYBR Green DNA, 72 h; series mostly up to 28.7 µM
Procedure, shortened: as §1

PC49 = experiment: as above; settings: P. falciparum in erythrocytes, SYBR Green DNA, 72 h; series mostly up to 28.7 µM
Procedure, shortened: as §1

SC27B = experiment: as above; settings: P. falciparum in erythrocytes, SYBR Green DNA, 72 h; series mostly up to 28.7 µM
Procedure, shortened: as §1

TAB109 = experiment: as above; settings: P. falciparum in erythrocytes, SYBR Green DNA, 72 h; series mostly up to 28.7 µM
Procedure, shortened: as §1

TAB113 = experiment: as above; settings: P. falciparum in erythrocytes, SYBR Green DNA, 72 h; series mostly up to 28.7 µM
Procedure, shortened: as §1

TAB165 = experiment: as above; settings: P. falciparum in erythrocytes, SYBR Green DNA, 72 h; series mostly up to 28.7 µM
Procedure, shortened: as §1

W2 = experiment: as above; settings: P. falciparum in erythrocytes, SYBR Green DNA, 72 h; series mostly up to 28.7 µM
Procedure, shortened: as §1

astro = experiment: Drug repurposing screens with cells derived from glioblastoma tumor samples (AID 1345199); settings: viability, ATP luminescence, 48 h; series mostly up to 45.9 µM; note: nearly all actives have a fitted effect of over 40% in size
Procedure, shortened: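 Four patient lines of CD133+ GBM neurospheres were screened at several concentrations; hits were retested in those lines plus three slower-growing GBM lines, using 48-hour treatment and ATP-based viability.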

Measured: Potency
Potency is the fitted concentration of half-maximal effect.

CCCCCCCCCC[N+](C)(C)CCCCCCCCCC
active: CP269 4.78 µM | CP286 2.51 µM | CP291 5.36 µM | CP297 6.75 µM | CP305 5.36 µM | CP315 16.9 µM | CP325 5.36 µM | CP329 6.75 µM | CP335 6.75 µM | DFO2036 5.01 µM | DIV14 3.01 µM | DIV17 3.01 µM | DIV30 8.49 µM | Dd2 8.91 µM | ECU 5.01 µM | FAB9 5.01 µM | GB4 3.38 µM | HB3 7.94 µM | ICS 2 µM | JCK 10 µM | N140 7.08 µM | P93_24 5.01 µM | P94_40 6.31 µM | PAD 8.91 µM | PC15 3.55 µM | PC26 5.36 µM | PC49 10 µM | SC27B 5.01 µM | TAB109 6.31 µM | TAB113 5.01 µM | TAB165 7.08 µM | W2 1.51 µM | astro 4.47 µM
